Sampled rows, rich in hits. Any-hit rate of the full collection: about 3.9%.
ALR inh = inhibitors of human sulfhydryl oxidase ALR; 290,000 compounds, 3.8% hits; inhibition, % (concentration not given with the values); purified ALR, DTT oxidation, H2O2 HRP-luminol luminescence; AID 485317; P55789;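 active = mean replicate inhibition above about 79%, with every replicate also reaching it, limit read from the data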
Target sequence (P55789 whole entry, looked up): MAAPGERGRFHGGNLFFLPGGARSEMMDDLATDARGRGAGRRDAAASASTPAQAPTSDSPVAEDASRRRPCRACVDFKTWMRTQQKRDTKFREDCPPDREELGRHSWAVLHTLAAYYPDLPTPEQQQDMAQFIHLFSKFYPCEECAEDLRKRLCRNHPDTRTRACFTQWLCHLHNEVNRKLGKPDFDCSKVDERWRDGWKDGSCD
UBC9 SUMO inh = blocks human SUMOylation mediated by UBC9. P63279. HTRF SUMOylation assay, SAE1/SAE2 + UBC9, in vitro. inhibition, % at 35 µM. 290,000 compounds, 0.36% hits. AID 2006; in the data active = inhibition above about 50%, passing the limit was not always enough
Target sequence (P63279 whole entry, looked up): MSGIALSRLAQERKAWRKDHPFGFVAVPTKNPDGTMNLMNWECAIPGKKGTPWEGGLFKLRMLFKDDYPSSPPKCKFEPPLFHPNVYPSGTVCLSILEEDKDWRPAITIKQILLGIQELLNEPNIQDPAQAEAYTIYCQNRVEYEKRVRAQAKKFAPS
Cardio protect = myocardial damage modulation in H9c2 cells; H9c2 cardiomyocytes, H2O2 injury protection, ATPLite, 2 h; protection from H2O2 cell death, % at 20 µM; 360,000 compounds, 0.63% hits; AID 588492;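 active = compounds giving at least 50% protection of heart cells from peroxide-induced death in the single-dose screen, raw or plate-pattern-corrected value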
NTR1 ag = NTR1 (human) agonism | P30989 | NTR1-U2OS beta-arrestin-GFP spot imaging, agonist mode | activation, % at 20 µM | 330,000 compounds, 0.17% hits | AID 493036;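 active = activation at or above 40% of the spot to cytoplasm intensity ratio, with at least 20 cells analyzed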
Hits are given with their value; i = inactive; nt = no result given.

SMILES | ALR inh | UBC9 SUMO inh | Cardio protect | NTR1 ag
CC(OC(=O)COc1ccccc1[N+](=O)[O-])C(=O)Nc1ccc(N2CCOCC2)cc1 (stereo not given) | 75.7 | i | i | i
COc1cc(OC)c2c(C)cc(=O)oc2c1C(CCN1CCOCC1)c1ccc2c(c1)OCO2 (stereo not given) | nt | i | i | i
CCOc1ccc(N2C(=O)CS/C2=N/NC(=O)COc2ccc3ccccc3c2)cc1 | i | i | i | i
COc1ccc(C(=O)Oc2ccc(/C=N/O)cc2)cc1 | 91 | i | i | i
CN1C=CC=C/C1=C1\SC(=S)N(CC(=O)O)C1=O | i | i | i | i
O=c1c2ccccc2oc2nc3ccn(Cc4ccncc4)c(=O)c3cc12 | nt | 68 | nt | nt
Cc1cc(F)ccc1S(=O)(=O)Nc1nc2ccccc2nc1Cl | i | i | i | i
CCCCn1c(SCc2nnc(-c3ccccc3)o2)nc2c1c(=O)n(C)c(=O)n2C | 78 | i | i | i
C/C(=N\NC(=O)Cc1csc(N2CCOCC2)n1)c1ccccc1 | i | i | i | i
O=C(Nc1nnc(C2CC2)o1)c1ccc(S(=O)(=O)N2CCCCC2)cc1 | i | i | i | i
COc1ccc(C(=O)/C=C/Sc2nc3ccccc3o2)cc1 | i | i | i | i
COc1ccc(OC)c(/C=N/NC(=O)CCc2ccc(O)c(O)c2)c1 | nt | i | 51.0 | i
CC(=O)NC(CCc1ccc(Cl)c(Cl)c1)c1cccc(O)c(=O)c1 (stereo not given) | nt | nt | 61.4 | nt
CCN(CCCNC(=O)COc1cc(=O)n(CC)c2ccccc12)c1ccccc1 | 99 | i | i | i
COc1ccc(-c2cc(C(F)F)n3ncc(C(=O)n4ccnc4C)c3n2)cc1 | 99 | i | i | i
CSc1ccc(C#N)cc1NC(=O)c1ccccc1 | i | i | i | i
CCOC(=O)c1nc2sc3c(c2c(=O)[nH]1)CCCC3 | i | i | i | i
Cc1ccc(CN2C(=O)C(C)Sc3ccc(C#N)cc32)cc1 (stereo not given) | nt | nt | i | nt
COc1ccc2c(c1OC)C(=O)OC2CC(=O)c1ccc(O)cc1 (stereo not given) | i | i | i | i
COc1ccc(N=C(N(C)C)P(=O)(N(C)C)N(C)C)cc1 | 99.0 | i | i | i
CCc1ccccc1NC1=CC(=O)CC(C)(C)C1 | i | i | i | i
O=C(N/N=C/c1ccc(O)cc1)c1ccc(NC(=O)c2ccccc2Br)cc1 | 79.4 | i | i | i
Cc1ccc(S(=O)(=O)N(C(=O)c2ccco2)c2cc3sc(=O)oc3c3ccccc23)cc1 | i | 56.5 | i | i
OCCNc1nc(Nc2ccc(O)cc2)nc2ccccc12 | 98.8 | i | i | i
N#CC(C(=O)Nc1ccccc1)=C1Nc2ccccc2N1 | 86.1 | i | i | i
SMILES | ALR inh | UBC9 SUMO inh | Cardio protect | NTR1 ag
O=C(c1cc(-c2ccncc2)nc2ccc(Cl)cc12)N1CCN(Cc2ccc3c(c2)OCO3)CC1 | nt | i | i | i
COc1ccc(CNc2ccc(N3CCN(C(C)=O)CC3)cc2)cc1OC | nt | nt | i | nt
CN1C=CC=C/C1=C1\SC(=S)N(C2CCCCC2)C1=O | 98.9 | i | i | i
COc1ccc(N2CCN(CC(O)COc3cc(C)cc(C)c3)CC2)cc1 (stereo not given) | i | i | i | i
Cc1nc(N/N=C/c2ccc(O)cc2O)cc(N2CCOCC2)n1 | 95 | i | i | i
CCOc1cccc(NC(=O)/C(C#N)=C\c2cccnc2)c1 | nt | i | i | i
CCOc1ccc(C(c2nnnn2C(C)(C)C)N2CCN(C(=O)c3ccco3)CC2)cc1 (stereo not given) | i | i | i | i
Cc1ccnc(SCC(=O)c2ccc(Br)cc2)c1C#N | i | i | i | i
COc1cc(NC2CCCCC2O)c2nc(-c3ccc(Cl)cc3)ccc2c1 (stereo not given) | i | i | i | i
O=C(/C=C/c1c(Cl)cccc1Cl)N1CCN(c2ncccn2)CC1 | nt | i | i | i
c1ccc(CN2CCN(c3nc(NCc4ccco4)c4ccccc4n3)CC2)cc1 | i | i | i | 44.2
CC(=O)Nc1ccc(/C(C)=N/Nc2nc(Nc3cccc4ccccc34)nc(N3CCOCC3)n2)cc1 | nt | i | 63.1 | i
CCN(CC)c1cccc(OCC(=O)N(C)CCC#N)c1 | 97.7 | i | i | i
Cc1csc(NC(=O)CSc2nncn2C)n1 | i | i | i | i
COc1ccc(-c2csc(NC(=O)CSc3nc(C)nc4sc(C(=O)O)c(C)c34)n2)cc1 | 99 | i | i | i
CCOc1cc(/C=N/NC(=O)CCc2n[nH]c(=O)[nH]c2=O)ccc1O | 99.3 | i | i | i
Cc1nn2c(=S)[nH]nc2[nH]c1=O | 94.8 | i | i | i
CC(C)c1ccc(NC2CCCN(C(=O)CCN3Cc4ccccc4C3=O)C2)cc1 (stereo not given) | 99 | nt | i | i
CS(=O)(=O)N1CCN(C(=O)c2cc(-c3cccnc3)nc3ccc(Br)cc23)CC1 | i | i | i | i
C(=C\c1nc2ccccc2[nH]1)/c1ccccc1 | 97.6 | i | i | i
Oc1cccc(Nc2nc(N3CCOCC3)nc(N3CCOCC3)n2)c1 | 84 | i | i | i
COc1cccc(C2=NN(C(C)=O)C(c3cccs3)C2)c1 (stereo not given) | nt | i | i | i
O=C(NCCOCCOCCNC(=O)c1cccnc1)c1cccnc1 | i | i | i | i
Cc1ccc(NC2CCCN(C(=O)c3ccc4[nH]ccc4c3)C2)cc1C (stereo not given) | 88.0 | i | i | i
Cc1ccc2c(SCC(=O)NCc3ccco3)nc(-c3ccc(F)cc3)nc2c1 | i | 59.0 | i | i
SMILES | ALR inh | UBC9 SUMO inh | Cardio protect | NTR1 ag
N#Cc1c(-c2ccco2)cc(-c2cccnc2)nc1N | i | i | 87 | i
COc1cc(C2CC(=O)C3=C(C2)Nc2ncnn2C3c2cccs2)cc(OC)c1OC (stereo not given) | i | i | i | i
S=c1[nH]nc(-c2ccc(Cl)cc2)n1-c1ccc(Cl)cc1 | 82.2 | i | i | i
O=C(Nc1cccc(-c2cn3ccsc3n2)c1)c1ccccc1 | 91 | i | i | i
C=CCc1c(C)[nH]c2c(OC)cccc2c1=S | i | i | i | i
Cc1ccc(S(=O)(=O)Nc2c(C(=O)O)[nH]c3ccccc23)cc1C | 98.1 | i | i | i
COc1ccc(-c2cc(=O)c3cc(OC)ccc3o2)cc1 | i | i | i | i
CC(=O)OC1CCC2(C)C(CCC3C2CC(=O)C2(C)C3CC(C(C(C)=O)C(C)=O)C2C(C)=O)C1 (stereo not given) | nt | nt | i | nt
CCOC(=O)C1(C)CCCCN1C(=O)c1ccccc1OC (stereo not given) | nt | nt | i | nt
CC(=O)Nc1ccc(/C(C)=N/Nc2nc(N3CCOCC3)nc(N3CCOCC3)n2)cc1 | i | i | i | i
Cc1noc(C)c1COC(=O)c1ccc(S(=O)(=O)NCc2ccco2)cc1 | i | i | i | i
Cc1ccc2occ(C(c3nnnn3C3CCCC3)N3CCN(C(=O)c4ccco4)CC3)c(=O)c2c1 (stereo not given) | i | i | 51.7 | i
c1ccc(N2CCN(c3ccccc3)C2c2cccs2)cc1 | 98.8 | i | i | i
O=S(=O)(c1ccccc1)N1N=C(c2ccc(O)cc2)CC1c1ccco1 (stereo not given) | 99.6 | i | i | i
CCS(=O)(=O)Nc1c(C(=O)O)[nH]c2ccccc12 | 98.7 | i | i | i
CC[C@@]12C(=O)N(c3cccc(Cl)c3)C(=O)N1[C@H](c1cccc(C)c1)[C@@H]1C(=O)N(Cc3ccccc3)C(=O)[C@@H]12 | i | nt | i | i
NC(=O)CSc1nnc(Cc2csc(Nc3ccccc3)n2)n1Cc1ccccc1 | 79 | i | i | i
C[C@]12CC[C@@H]3c4cc(O)c(O)cc4CC[C@H]3[C@@H]1CC[C@@H]2O | i | i | 108.2 | i

Assay outcomes: PubChem, several laboratories
